Results as given in PubChem BioAssay AID1159580 (chemical genetic matrix, 2015).
Hit rate of the full screen: of about 5,500 compounds, about 2,000 (36%) were called active. Roughly 18% stayed inconclusive and do not appear here. Cut-off read from the data, not from the text of the source: active = normalized growth mostly below about 0.91 (no sharp cut-off); inconclusive = no clear call, values can overlap the other calls; inactive = mostly above about 0.92. Some of the results follow.

Experiment: chemical genetic growth profiling, strain panel (AID 1159580);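 note: tested at 20 µM; growth read once vehicle control cultures reached saturation at 30 °C; 1 = growth at the plate median or of vehicle wells; lower values mean less growth of the strain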
Conditions: S. cerevisiae deletion strains, growth OD
[1] = locus YAL021C, strain ccr4, hits give low values
[2] = locus YAL026C, strain drs2, hits give low values
[3] = locus YAL030W, strain snc1, hits give low values
[4] = locus YBL061C, strain skt5, hits give low values
[5] = locus YBR009C, strain hhf1, hits give low values
[6] = locus YBR023C, strain chs3, hits give low values
[7] = locus YBR171W, strain sec66, hits give low values
[8] = locus YBR231C, strain swc5, hits give low values
[9] = locus YBR279W, strain paf1, hits give low values
[10] = locus YCL011C, strain gbp2, hits give low values
[11] = locus YCL016C, strain dcc1, hits give low values
[12] = locus YCL069W, strain vba3, hits give low values
[13] = locus YCR088W, strain abp1, hits give low values
[14] = locus YDL005C, strain med2, hits give low values
[15] = locus YDL040C, strain nat1, hits give low values
[16] = locus YDR001C, strain nth1, hits give low values
[17] = locus YDR069C, strain doa4, hits give low values
[18] = locus YDR137W, strain rgp1, hits give low values
[19] = locus YDR159W, strain sac3, hits give low values
[20] = locus YDR297W, strain sur2, hits give low values
[21] = locus YDR335W, strain msn5, hits give low values
[22] = locus YDR392W, strain spt3, hits give low values
[23] = locus YEL003W, strain gim4, hits give low values
[24] = locus YEL037C, strain rad23, hits give low values
[25] = locus YEL061C, strain CIN8 (second series), hits give low values
[26] = locus YER015W, strain faa2, hits give low values
[27] = locus YER016W, strain bim1, hits give low values
[28] = locus YER111C, strain swi4, hits give low values
[29] = locus YER155C, strain BEM2 (second series), hits give low values
[30] = locus YFR010W, strain ubp6, hits give low values
[31] = locus YGL167C, strain pmr1, hits give low values
[32] = locus YGL173C, strain kem1, hits give low values
[33] = locus YGL227W, strain vid30, hits give low values
[34] = locus YGL240W, strain doc1, hits give low values
[35] = locus YGL253W, strain hxk2, hits give low values
[36] = locus YHR013C, strain ard1, hits give low values
[37] = locus YHR027C, strain rpn1, hits give low values
[38] = locus YHR030C, strain SLT2, hits give low values
[39] = locus YHR079C, strain IRE1, hits give low values
[40] = locus YHR142W, strain chs7, hits give low values
[41] = locus YJL092W, strain hpr5, hits give low values
[42] = locus YJL095W, strain BCK1 (second series), hits give low values
[43] = locus YJL095W, strain BCK1, hits give low values
[44] = locus YJL115W, strain asf1, hits give low values
[45] = locus YJL129C, strain trk1, hits give low values
[46] = locus YJL154C, strain vps35, hits give low values
[47] = locus YJL164C, strain tpk1, hits give low values
[48] = locus YJL166W, strain qcr8, hits give low values
[49] = locus YJR066W, strain TOR1, hits give low values
[50] = locus YKL160W, strain elf1, hits give low values
[51] = locus YKR026C, strain gcn3, hits give low values
[52] = locus YKR091W, strain srl3, hits give low values
[53] = locus YLL001W, strain dnm1, hits give low values
[54] = locus YLL026W, hits give low values
[55] = locus YLL041C, strain sdh2, hits give low values
[56] = locus YLR027C, strain aat2, hits give low values
[57] = locus YLR113W, strain HOG1, hits give low values
[58] = locus YLR221C, strain rsa3, hits give low values
[59] = locus YLR258W, strain gsy2, hits give low values
[60] = locus YLR262C, strain YPT6 (second series), hits give low values
[61] = locus YLR320W, strain mms22, hits give low values
[62] = locus YLR342W, strain FKS1, hits give low values
[63] = locus YLR357W, strain rsc2, hits give low values
[64] = locus YLR370C, strain arc18, hits give low values
[65] = locus YLR384C, strain iki3, hits give low values
[66] = locus YML120C, strain ndi1, hits give low values
[67] = locus YMR058W, strain fet3, hits give low values
[68] = locus YMR125W, strain sto1, hits give low values
[69] = locus YMR129W, hits give low values
[70] = locus YMR205C, strain PFK2, hits give low values
[71] = locus YMR231W, strain pep5, hits give low values
[72] = locus YNL071W, strain lat1, hits give low values
[73] = locus YNL183C, strain NPR1, hits give low values
[74] = locus YNL209W, strain ssb2, hits give low values
[75] = locus YNL248C, strain rpa49, hits give low values
[76] = locus YNL322C, strain KRE1 (second series), hits give low values
[77] = locus YNR049C, strain mso1, hits give low values
[78] = locus YOR001W, strain rrp6, hits give low values
[79] = locus YOR070C, strain gyp1, hits give low values
[80] = locus YOR080W, strain dia2, hits give low values
[81] = locus YOR083W, strain WHI5, hits give low values
[82] = locus YOR106W, strain vam3, hits give low values
[83] = locus YOR231W, strain MKK1, hits give low values
[84] = locus YOR265W, strain rbl2, hits give low values
[85] = locus YOR270C, strain vph1, hits give low values
[86] = locus YOR290C, strain snf2, hits give low values
[87] = locus YPL051W, strain arl3, hits give low values
[88] = locus YPL078C, strain atp4, hits give low values
[89] = locus YPL106C, strain sse1, hits give low values
[90] = locus YPL240C, strain hsp82, hits give low values
[91] = locus YPL256C, strain CLN2, hits give low values
[92] = locus YCL061C, strain MRC1, hits give low values
[93] = locus YDR334W, strain swr1, hits give low values
[94] = locus YJL187C, strain SWE1, hits give low values

Measured: normalized growth

C=CCCCCCCCCCCCc1ccco1
inactive: [1] 0.981 | [3] 0.939 | [7] 0.995 | [14] 0.979 | [15] 0.999 | [16] 1.01 | [17] 0.94 | locus YDR195W, strain ref2 0.939 | [24] 0.995 | [28] 0.975 | [30] 0.921 | [31] 1.01 | [37] 0.937 | [38] 0.87 | [39] 0.858 | [41] 0.933 | [44] 0.984 | [45] 0.877 | [46] 1.01 | [49] 0.925 | [51] 0.986 | [52] 0.996 | [54] 0.935 | [55] 0.968 | [63] 0.967 | [64] 0.966 | [65] 0.967 | [66] 0.934 | [69] 0.976 | [71] 0.997 | [73] 0.869 | [74] 0.945 | [76] 0.976 | [77] 0.994 | [78] 0.954 | [80] 0.99 | [84] 0.976 | [86] 0.909 | [89] 0.96 | [91] 0.856
active: [2] 0.869 | [4] 0.896 | [5] 0.659 | [6] 0.905 | [8] 0.873 | [9] 0.873 | [10] 0.803 | [11] 0.861 | [12] 0.848 | [13] 0.916 | [18] 0.629 | [19] 0.854 | [20] 0.878 | [21] 0.84 | [22] 0.0917 | [23] 0.884 | [25] 0.52 | [26] 0.913 | [27] 0.814 | [29] 0.309 | [32] 0.868 | [33] 0.766 | [34] 0.869 | [35] 0.82 | [36] 0.613 | [40] 0.53 | [42] 0.587 | [43] 0.877 | [47] 0.819 | [48] 0.589 | [50] 0.732 | [53] 0.885 | [56] 0.727 | [57] 0.832 | [58] 0.66 | [59] 0.861 | [60] 0.582 | [61] 0.621 | [62] 0.858 | [67] 0.692 | [68] 0.807 | [70] 0.719 | [72] 0.253 | [75] 0.879 | [79] 0.833 | [81] 0.863 | [82] 0.819 | [83] 0.856 | [85] 0.626 | [87] 0.754 | [88] 0.79 | [90] 0.847

C#CCCCCCCCCCCCc1ccco1
active: [22] 0.603 | [29] 0.849 | [72] 0.877
inactive: [1] 1.02 | [2] 0.98 | [3] 0.997 | [4] 0.999 | [5] 0.954 | [6] 0.994 | [7] 0.997 | [8] 0.995 | [9] 1 | [10] 0.983 | [11] 0.999 | [92] 1 | [12] 0.995 | [13] 0.992 | [14] 0.991 | [15] 0.987 | [16] 0.99 | [17] 0.983 | [18] 0.993 | [19] 0.958 | locus YDR195W, strain ref2 0.99 | [20] 1 | [93] 0.999 | [21] 0.989 | [23] 1.01 | [24] 1.01 | [25] 1 | [26] 0.992 | [27] 0.988 | [28] 0.972 | [30] 0.996 | [31] 0.999 | [32] 0.989 | [33] 0.991 | [34] 0.995 | [35] 0.989 | [36] 0.869 | [37] 1 | [40] 0.971 | [41] 0.989 | [42] 0.997 | [44] 0.987 | [45] 0.968 | [46] 1.01 | [47] 0.973 | [48] 0.947 | [94] 1 | [50] 0.985 | [51] 0.964 | [52] 0.993 | [53] 0.981 | [54] 0.982 | [55] 1 | [56] 0.985 | [58] 0.975 | [59] 0.99 | [60] 0.917 | [61] 0.932 | [62] 0.989 | [63] 0.975 | [64] 0.998 | [65] 0.987 | [66] 1 | [67] 0.987 | [68] 0.958 | [69] 0.998 | [70] 0.938 | [71] 0.993 | [74] 0.998 | [75] 0.982 | [76] 0.983 | [77] 0.996 | [78] 1 | [79] 1.01 | [80] 0.993 | [81] 0.985 | [82] 0.949 | [84] 1 | [85] 0.962 | [86] 0.975 | [87] 0.988 | [88] 0.991 | [89] 1.04 | [90] 1

CCCCCCCCCCCCCc1ccco1
inactive: [1] 1.01 | [2] 0.976 | [3] 0.991 | [4] 0.979 | [6] 0.969 | [7] 0.991 | [8] 0.938 | [9] 0.947 | [10] 0.954 | [11] 0.973 | [92] 0.96 | [12] 0.989 | [13] 0.993 | [14] 0.988 | [15] 0.983 | [16] 0.989 | [17] 0.964 | [18] 0.886 | [19] 0.933 | locus YDR195W, strain ref2 0.973 | [20] 0.989 | [93] 0.987 | [21] 0.987 | [23] 0.953 | [24] 0.983 | [25] 0.976 | [26] 0.989 | [27] 0.978 | [28] 0.966 | [30] 0.96 | [31] 0.979 | [32] 0.968 | [33] 0.971 | [34] 0.936 | [35] 0.98 | [37] 0.992 | [38] 0.951 | [39] 0.937 | [40] 0.922 | [41] 0.988 | [42] 0.939 | [43] 0.977 | [44] 0.99 | [45] 0.925 | [46] 0.991 | [94] 0.978 | [49] 0.944 | [50] 0.931 | [51] 0.966 | [52] 0.989 | [53] 0.976 | [54] 0.949 | [55] 0.99 | [56] 0.939 | [57] 0.939 | [59] 0.94 | [62] 0.986 | [63] 0.99 | [64] 0.989 | [65] 0.983 | [66] 0.959 | [67] 0.925 | [68] 0.934 | [69] 0.985 | [71] 0.985 | [73] 0.908 | [74] 0.993 | [75] 0.999 | [76] 0.995 | [77] 0.989 | [78] 0.974 | [79] 0.944 | [80] 1 | [81] 0.96 | [82] 0.927 | [83] 0.899 | [84] 0.981 | [85] 0.929 | [86] 0.913 | [87] 0.964 | [88] 0.947 | [89] 1.01 | [90] 0.991 | [91] 0.91
active: [5] 0.825 | [22] 0.266 | [29] 0.635 | [36] 0.699 | [47] 0.915 | [48] 0.835 | [58] 0.889 | [60] 0.816 | [61] 0.81 | [70] 0.841 | [72] 0.621
